# Measured values: publication PMC7862700, “An all-to-all approach to the identification of sequence-specific readers for epigenetic DNA modifications on cytosine”
# Key:
# Test in all cases: DAPPL (digital affinity profiling via proximity ligation, sequencing); 10 mM Tris-HCl pH 7.5, 50 mM NaCl, 1 mM DTT, 4% glycerol, room temperature, 30 min; GST-TFs on glutathione beads, 16-mer random dsDNA library, 0.1% formaldehyde crosslink after washing; high values mean tight binding
# FEV = target: T1, FEV (Homo sapiens, UniProt Q99581 1-238); conditions: protein: recombinant; tags: N-terminal GST; dsDNA, one strand shown
# T1 sequence: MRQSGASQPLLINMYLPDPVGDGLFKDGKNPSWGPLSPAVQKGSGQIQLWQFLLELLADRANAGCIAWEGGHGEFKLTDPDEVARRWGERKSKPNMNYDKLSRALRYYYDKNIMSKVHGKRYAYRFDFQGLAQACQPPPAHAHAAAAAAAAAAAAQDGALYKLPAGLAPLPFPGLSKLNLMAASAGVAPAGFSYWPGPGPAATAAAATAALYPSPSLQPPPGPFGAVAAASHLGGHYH
# Outline: (§1)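 Beads coated with glutathione captured GST-fused human transcription factors that had been expressed in yeast, and the factors were then given DNA barcodes and pooled with a tag-only sample. The pools were incubated with 200 nmole of a random double-stranded 16-mer DNA library in Tris/NaCl/DTT/glycerol buffer for 30 min at room temperature, washed, crosslinked with 0.1% formaldehyde and proximity-ligated with BsaI/T4 ligase at 37 °C for 1 h. PCR amplification and Illumina NextSeq500 sequencing came last. Binding signal is each hexamer's read frequency for a factor divided by its frequency for the tag-only sample.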
# ETV5 = ETV5 (Homo sapiens, UniProt P41161 1-510); conditions: protein: recombinant; tags: N-terminal GST; dsDNA, one strand shown
# Outline: as §1
# HSF1 = HSF1 (Homo sapiens, UniProt Q00613 1-529); conditions: protein: recombinant; tags: N-terminal GST; chain copies: 3; dsDNA, one strand shown
# Outline: as §1
# SPIC = target: T2, SPIC (Homo sapiens, UniProt Q8N5J4 1-248); conditions: protein: recombinant; tags: N-terminal GST; dsDNA, one strand shown
# T2 sequence: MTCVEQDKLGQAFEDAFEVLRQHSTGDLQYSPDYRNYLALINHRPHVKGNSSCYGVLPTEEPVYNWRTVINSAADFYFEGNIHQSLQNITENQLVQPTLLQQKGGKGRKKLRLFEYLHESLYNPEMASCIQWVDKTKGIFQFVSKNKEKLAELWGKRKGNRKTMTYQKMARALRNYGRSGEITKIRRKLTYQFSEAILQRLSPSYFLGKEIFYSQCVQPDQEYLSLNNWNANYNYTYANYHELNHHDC
# Outline: as §1
# ELF4 = ELF4 (Homo sapiens, UniProt Q99607 1-663); conditions: protein: recombinant; tags: N-terminal GST; dsDNA, one strand shown
# Outline: as §1
# ELK4 = target: T3, ELK4 (Homo sapiens, UniProt P28324-2 1-405); conditions: protein: recombinant; tags: N-terminal GST; dsDNA, one strand shown
# T3 sequence: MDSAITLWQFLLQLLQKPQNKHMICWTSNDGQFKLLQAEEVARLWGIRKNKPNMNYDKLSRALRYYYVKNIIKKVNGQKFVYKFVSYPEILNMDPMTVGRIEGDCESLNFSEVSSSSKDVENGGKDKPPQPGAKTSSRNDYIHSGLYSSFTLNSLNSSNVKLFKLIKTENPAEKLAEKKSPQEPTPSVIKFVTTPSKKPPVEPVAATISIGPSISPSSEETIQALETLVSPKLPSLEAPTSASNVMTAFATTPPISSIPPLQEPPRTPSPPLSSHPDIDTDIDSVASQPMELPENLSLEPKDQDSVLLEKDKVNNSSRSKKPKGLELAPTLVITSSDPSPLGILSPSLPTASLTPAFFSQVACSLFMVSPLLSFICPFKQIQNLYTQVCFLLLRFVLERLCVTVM
# Outline: as §1
# ETV2 = target: T4, ETV2 (Homo sapiens, UniProt O00321 1-342); conditions: protein: recombinant; tags: N-terminal GST; dsDNA, one strand shown
# T4 sequence: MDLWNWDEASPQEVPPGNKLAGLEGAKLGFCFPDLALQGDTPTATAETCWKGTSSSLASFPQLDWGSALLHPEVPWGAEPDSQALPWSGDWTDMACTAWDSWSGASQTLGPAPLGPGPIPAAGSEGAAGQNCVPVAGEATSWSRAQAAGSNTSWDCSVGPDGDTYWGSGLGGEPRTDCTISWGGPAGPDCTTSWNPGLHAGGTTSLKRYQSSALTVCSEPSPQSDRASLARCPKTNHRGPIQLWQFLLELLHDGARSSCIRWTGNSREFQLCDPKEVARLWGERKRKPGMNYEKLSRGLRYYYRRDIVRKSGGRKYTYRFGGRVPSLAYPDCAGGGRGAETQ
# Outline: as §1
# ELF3 = target: T5, ELF3 (Homo sapiens, UniProt P78545 1-371); conditions: protein: recombinant; tags: N-terminal GST; dsDNA, one strand shown
# T5 sequence: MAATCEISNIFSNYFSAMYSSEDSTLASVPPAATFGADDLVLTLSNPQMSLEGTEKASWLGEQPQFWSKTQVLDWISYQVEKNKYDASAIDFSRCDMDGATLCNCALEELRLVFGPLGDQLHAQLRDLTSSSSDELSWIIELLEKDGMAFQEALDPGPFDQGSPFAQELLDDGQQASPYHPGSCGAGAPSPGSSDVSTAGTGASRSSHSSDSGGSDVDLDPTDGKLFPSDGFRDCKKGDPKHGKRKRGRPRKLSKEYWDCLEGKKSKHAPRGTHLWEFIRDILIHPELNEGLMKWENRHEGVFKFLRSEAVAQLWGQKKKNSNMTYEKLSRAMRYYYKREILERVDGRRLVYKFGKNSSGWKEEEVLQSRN
# Outline: as §1
# CRX = CRX (Homo sapiens, UniProt O43186 1-299); conditions: protein: recombinant; tags: N-terminal GST; dsDNA, one strand shown
# Outline: as §1
# ETV1 = ETV1 (Homo sapiens, UniProt P50549 1-477); conditions: protein: recombinant; tags: N-terminal GST; dsDNA, one strand shown
# Outline: as §1
# ERF = target: T6, ERF (Homo sapiens, UniProt P50548 1-548); conditions: protein: recombinant; tags: N-terminal GST; dsDNA, one strand shown
# T6 sequence: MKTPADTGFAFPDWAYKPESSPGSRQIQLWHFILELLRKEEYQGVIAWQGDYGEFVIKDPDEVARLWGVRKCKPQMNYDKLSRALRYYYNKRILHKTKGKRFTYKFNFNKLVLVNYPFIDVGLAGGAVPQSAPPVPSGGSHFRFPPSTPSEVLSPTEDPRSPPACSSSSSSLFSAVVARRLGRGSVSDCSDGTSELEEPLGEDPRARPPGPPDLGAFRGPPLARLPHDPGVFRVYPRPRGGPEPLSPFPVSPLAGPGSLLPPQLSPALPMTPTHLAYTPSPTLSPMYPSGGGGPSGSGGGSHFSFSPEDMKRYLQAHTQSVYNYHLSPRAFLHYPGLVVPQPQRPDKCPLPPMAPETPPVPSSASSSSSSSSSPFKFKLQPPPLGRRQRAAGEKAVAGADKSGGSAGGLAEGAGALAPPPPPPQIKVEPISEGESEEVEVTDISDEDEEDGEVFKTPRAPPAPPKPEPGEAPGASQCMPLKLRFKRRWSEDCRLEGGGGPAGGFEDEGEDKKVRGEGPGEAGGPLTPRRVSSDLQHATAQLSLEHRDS
# Outline: as §1
# ETV3L = target: T7, ETV3L (Homo sapiens, UniProt Q6ZN32 1-361); conditions: protein: recombinant; tags: N-terminal GST; dsDNA, one strand shown
# T7 sequence: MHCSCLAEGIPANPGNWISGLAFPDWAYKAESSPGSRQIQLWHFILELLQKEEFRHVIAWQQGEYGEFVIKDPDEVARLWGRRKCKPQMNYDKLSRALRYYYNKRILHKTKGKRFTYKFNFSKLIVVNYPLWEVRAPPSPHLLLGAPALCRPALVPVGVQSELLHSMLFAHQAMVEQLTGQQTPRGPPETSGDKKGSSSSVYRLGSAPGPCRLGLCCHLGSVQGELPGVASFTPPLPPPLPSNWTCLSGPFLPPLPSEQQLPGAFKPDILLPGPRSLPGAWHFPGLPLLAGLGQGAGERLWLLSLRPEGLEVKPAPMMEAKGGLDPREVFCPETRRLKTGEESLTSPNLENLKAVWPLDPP
# Outline: as §1
# ETS2 = target: T8, ETS2 (Homo sapiens, UniProt P15036 1-469); conditions: protein: recombinant; tags: N-terminal GST; dsDNA, one strand shown
# T8 sequence: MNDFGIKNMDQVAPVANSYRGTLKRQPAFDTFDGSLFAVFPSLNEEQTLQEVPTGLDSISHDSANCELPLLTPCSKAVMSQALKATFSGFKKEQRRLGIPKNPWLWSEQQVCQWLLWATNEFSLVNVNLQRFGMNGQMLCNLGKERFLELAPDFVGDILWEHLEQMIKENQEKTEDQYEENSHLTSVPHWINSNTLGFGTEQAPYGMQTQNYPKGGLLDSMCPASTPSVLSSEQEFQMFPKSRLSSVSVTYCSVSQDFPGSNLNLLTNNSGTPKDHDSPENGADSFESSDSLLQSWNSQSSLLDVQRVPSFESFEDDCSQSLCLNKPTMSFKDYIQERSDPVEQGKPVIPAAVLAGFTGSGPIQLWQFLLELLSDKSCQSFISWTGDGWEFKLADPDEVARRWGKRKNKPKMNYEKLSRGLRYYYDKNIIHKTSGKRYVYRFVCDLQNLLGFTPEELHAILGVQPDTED
# Outline: as §1
# SPDEF = target: T9, SPDEF (Homo sapiens, UniProt O95238 1-335); conditions: protein: recombinant; tags: N-terminal GST; dsDNA, one strand shown
# T9 sequence: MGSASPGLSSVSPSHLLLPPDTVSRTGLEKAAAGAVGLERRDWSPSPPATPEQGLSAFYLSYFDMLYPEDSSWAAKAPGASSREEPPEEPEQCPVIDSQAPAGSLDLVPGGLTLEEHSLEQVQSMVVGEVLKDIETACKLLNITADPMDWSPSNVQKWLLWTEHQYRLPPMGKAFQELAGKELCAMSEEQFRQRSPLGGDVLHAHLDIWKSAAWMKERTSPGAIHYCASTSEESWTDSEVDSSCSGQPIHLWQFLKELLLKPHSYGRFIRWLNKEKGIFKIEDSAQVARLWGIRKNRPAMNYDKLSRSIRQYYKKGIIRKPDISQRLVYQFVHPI
# Outline: as §1
# ETV7 = target: T10, ETV7 (Homo sapiens, UniProt Q9Y603 1-341); conditions: protein: recombinant; tags: N-terminal GST; dsDNA, one strand shown
# T10 sequence: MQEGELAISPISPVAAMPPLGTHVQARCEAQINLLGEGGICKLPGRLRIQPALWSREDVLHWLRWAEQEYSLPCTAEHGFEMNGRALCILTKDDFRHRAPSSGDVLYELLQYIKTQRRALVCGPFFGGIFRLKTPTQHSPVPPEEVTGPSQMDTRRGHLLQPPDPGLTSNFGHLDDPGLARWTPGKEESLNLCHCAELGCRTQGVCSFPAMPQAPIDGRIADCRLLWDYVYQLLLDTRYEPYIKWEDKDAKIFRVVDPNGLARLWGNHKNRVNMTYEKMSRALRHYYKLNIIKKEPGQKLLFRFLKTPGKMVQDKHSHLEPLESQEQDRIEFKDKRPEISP
# Outline: as §1
# ELF5 = target: T11, ELF5 (Homo sapiens, UniProt Q9UKW6-2 1-255); conditions: protein: recombinant; tags: N-terminal GST; dsDNA, one strand shown
# T11 sequence: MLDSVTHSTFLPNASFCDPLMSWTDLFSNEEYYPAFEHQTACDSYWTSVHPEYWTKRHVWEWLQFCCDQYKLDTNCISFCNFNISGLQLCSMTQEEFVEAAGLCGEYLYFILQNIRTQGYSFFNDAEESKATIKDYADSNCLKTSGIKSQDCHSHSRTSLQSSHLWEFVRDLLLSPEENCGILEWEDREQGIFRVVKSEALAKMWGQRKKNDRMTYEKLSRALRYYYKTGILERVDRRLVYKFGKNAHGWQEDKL
# Outline: as §1
# ETV3 = target: T12, ETV3 (Homo sapiens, UniProt P41162-2 1-143); conditions: protein: recombinant; tags: N-terminal GST; dsDNA, one strand shown
# T12 sequence: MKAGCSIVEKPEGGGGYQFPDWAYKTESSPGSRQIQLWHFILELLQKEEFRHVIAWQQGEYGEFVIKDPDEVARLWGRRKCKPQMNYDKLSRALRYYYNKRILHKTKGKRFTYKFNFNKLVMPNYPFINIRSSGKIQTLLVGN
# Outline: as §1
# ETV6 = ETV6 (Homo sapiens, UniProt P41212 1-452); conditions: protein: recombinant; tags: N-terminal GST; dsDNA, one strand shown
# Outline: as §1
# Chain of ETV6 (P41212 whole entry): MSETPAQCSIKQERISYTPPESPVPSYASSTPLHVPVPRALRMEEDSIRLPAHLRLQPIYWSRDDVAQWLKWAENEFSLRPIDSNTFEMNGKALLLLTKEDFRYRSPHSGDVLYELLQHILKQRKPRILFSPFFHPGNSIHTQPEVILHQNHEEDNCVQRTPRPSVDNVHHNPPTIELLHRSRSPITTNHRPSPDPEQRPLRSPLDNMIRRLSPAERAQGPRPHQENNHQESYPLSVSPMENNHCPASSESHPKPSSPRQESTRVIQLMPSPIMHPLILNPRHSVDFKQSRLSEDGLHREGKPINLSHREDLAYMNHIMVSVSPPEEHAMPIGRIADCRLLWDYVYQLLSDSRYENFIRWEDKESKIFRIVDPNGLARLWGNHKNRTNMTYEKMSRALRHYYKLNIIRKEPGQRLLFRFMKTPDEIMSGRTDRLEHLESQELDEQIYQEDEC
# Chain of CRX (O43186 whole entry): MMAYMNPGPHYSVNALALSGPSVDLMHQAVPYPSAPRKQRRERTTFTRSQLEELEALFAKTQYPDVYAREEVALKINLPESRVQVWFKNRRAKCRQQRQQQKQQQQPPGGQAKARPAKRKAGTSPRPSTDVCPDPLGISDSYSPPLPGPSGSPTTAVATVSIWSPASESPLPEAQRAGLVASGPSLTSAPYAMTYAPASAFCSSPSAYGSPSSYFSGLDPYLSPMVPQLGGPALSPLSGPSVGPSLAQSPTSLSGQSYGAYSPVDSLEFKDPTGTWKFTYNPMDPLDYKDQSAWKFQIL
# Chain of HSF1 (Q00613 whole entry): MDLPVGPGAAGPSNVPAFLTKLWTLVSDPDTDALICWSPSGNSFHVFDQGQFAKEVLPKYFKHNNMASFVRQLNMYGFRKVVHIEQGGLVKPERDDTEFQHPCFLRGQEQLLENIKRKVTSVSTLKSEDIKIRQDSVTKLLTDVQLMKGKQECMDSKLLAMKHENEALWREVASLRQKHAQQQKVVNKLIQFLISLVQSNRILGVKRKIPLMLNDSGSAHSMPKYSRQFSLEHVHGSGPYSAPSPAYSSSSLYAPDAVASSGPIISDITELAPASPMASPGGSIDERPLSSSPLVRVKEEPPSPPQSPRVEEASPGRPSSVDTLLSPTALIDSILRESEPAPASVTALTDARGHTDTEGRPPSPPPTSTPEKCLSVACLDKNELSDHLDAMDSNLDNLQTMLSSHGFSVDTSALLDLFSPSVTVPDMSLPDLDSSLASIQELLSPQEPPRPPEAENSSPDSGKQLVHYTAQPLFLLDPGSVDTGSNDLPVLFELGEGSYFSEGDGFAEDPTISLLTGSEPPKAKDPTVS
# Chain of ELF4 (Q99607 whole entry): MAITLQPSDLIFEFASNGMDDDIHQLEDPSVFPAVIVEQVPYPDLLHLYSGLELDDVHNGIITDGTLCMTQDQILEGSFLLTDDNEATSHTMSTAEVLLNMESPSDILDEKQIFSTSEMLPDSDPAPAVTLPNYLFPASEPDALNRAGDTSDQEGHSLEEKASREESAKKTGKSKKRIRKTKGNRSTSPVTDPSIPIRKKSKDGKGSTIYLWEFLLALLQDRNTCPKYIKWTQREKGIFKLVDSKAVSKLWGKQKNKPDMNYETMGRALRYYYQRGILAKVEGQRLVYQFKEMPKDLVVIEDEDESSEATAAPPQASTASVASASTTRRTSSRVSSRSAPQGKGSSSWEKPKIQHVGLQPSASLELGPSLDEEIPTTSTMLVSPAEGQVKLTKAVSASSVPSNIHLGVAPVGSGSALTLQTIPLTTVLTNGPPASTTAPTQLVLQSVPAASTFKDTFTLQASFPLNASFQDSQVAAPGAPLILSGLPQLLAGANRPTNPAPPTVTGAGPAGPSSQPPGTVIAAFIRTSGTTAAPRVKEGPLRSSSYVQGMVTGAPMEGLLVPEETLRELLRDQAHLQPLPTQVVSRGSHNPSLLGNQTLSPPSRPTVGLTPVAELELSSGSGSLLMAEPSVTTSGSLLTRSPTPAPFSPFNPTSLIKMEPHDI
# Chain of ETV5 (P41161 whole entry): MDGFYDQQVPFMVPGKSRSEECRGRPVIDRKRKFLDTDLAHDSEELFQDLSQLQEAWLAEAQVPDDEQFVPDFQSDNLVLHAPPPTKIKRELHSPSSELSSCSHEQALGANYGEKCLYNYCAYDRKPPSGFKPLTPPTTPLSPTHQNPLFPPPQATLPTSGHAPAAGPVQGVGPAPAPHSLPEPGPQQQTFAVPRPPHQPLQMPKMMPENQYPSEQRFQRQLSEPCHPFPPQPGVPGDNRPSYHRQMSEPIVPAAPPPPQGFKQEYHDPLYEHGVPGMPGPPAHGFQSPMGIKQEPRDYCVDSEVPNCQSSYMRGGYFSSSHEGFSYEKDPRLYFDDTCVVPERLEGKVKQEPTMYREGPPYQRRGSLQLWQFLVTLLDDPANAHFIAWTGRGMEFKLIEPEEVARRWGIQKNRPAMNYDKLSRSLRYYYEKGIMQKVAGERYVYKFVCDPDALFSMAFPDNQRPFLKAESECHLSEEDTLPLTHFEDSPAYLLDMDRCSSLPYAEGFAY
# Chain of ETV1 (P50549 whole entry): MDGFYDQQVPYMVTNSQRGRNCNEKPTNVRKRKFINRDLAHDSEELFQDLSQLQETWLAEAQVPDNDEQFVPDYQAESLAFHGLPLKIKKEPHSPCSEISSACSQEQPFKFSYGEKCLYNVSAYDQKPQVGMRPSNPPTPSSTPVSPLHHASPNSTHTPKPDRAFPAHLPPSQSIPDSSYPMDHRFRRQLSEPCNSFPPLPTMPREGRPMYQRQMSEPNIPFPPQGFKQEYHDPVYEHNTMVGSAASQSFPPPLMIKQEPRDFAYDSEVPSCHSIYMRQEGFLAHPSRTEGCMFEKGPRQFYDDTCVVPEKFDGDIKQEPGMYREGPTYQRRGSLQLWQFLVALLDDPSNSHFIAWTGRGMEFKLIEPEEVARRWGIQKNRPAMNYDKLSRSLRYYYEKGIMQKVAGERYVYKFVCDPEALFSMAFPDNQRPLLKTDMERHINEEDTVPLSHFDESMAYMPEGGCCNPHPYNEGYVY
sequence,measurement,setting,value
TTTCCA,binding signal,FEV,"1.34 fold enrichment (6-mer frequency, TF over GST control)"
same,binding signal,ETV5,"1.28 fold enrichment (6-mer frequency, TF over GST control)"
same,binding signal,HSF1,"2.18 fold enrichment (6-mer frequency, TF over GST control)"
same,binding signal,SPIC,"1.18 fold enrichment (6-mer frequency, TF over GST control)"
same,binding signal,ELF4,"1.39 fold enrichment (6-mer frequency, TF over GST control)"
same,binding signal,ELK4,"1.39 fold enrichment (6-mer frequency, TF over GST control)"
same,binding signal,ETV2,"1.22 fold enrichment (6-mer frequency, TF over GST control)"
same,binding signal,ELF3,"1.19 fold enrichment (6-mer frequency, TF over GST control)"
same,binding signal,CRX,"1.61 fold enrichment (6-mer frequency, TF over GST control)"
same,binding signal,ETV1,"1.22 fold enrichment (6-mer frequency, TF over GST control)"
same,binding signal,ERF,"1.32 fold enrichment (6-mer frequency, TF over GST control)"
same,binding signal,ETV3L,"1.41 fold enrichment (6-mer frequency, TF over GST control)"
same,binding signal,ETS2,"1.38 fold enrichment (6-mer frequency, TF over GST control)"
same,binding signal,SPDEF,"1.29 fold enrichment (6-mer frequency, TF over GST control)"
same,binding signal,ETV7,"1.35 fold enrichment (6-mer frequency, TF over GST control)"
same,binding signal,ELF5,"1.43 fold enrichment (6-mer frequency, TF over GST control)"
same,binding signal,ETV3,"1.45 fold enrichment (6-mer frequency, TF over GST control)"
same,binding signal,ETV6,"1.54 fold enrichment (6-mer frequency, TF over GST control)"
